“And” between values parts separate entries of the source, which are not always exact repeats. Equal values may be shown once. Hit rate of the full screen: of about 34,000 compounds, about 290 (0.85%) showed an effect of 50% or more. This excerpt belongs to a sample that is enriched for strong results.
System: Plasmodium falciparum
Test: Plasmodium falciparum sporozoite viability assay
Format: functional, organism-based
Design: scale not given: in the data most compounds retested in dose-response had high values

Compound | Percent Effect [%] | Percent Effect (10 mM as filed; unlikely as a test dose)
COCCOc1ccc(S(=O)(=O)Nc2cccnc2O)cc1C |  | -10.26% and -4.441%
Cc1nn(CC(C)C)c(N(C)C)c1CNCc1cccnc1N(C)C | 0 | 
CC(C)N1c2sc(-c3ccsc3)nc2CC1C(=O)NC1CCCC1 (stereo not drawn) |  | 80.44% and 80.12%
O=C(c1cnccn1)N1CCN(Cc2csc(-c3ccccc3)n2)CC1 | 9.607 | 
Cc1nc(-c2c(C)noc2C)cc(C2CCN(S(=O)(=O)N(C)C)CC2)n1 | 10.55 | 
Cn1cnc2c1CCN(Cc1csc(-c3ccc(F)cc3)n1)C2 |  | -9.047% and 9.476% and -2.391%
OCC1CCCN1c1cc(NCCNc2cccnn2)ncn1 (stereo not drawn) |  | 9.971% and -4.087%
CC(C)c1n[nH]c(C(=O)Nc2ccncc2)c1Br |  | 98.93% and 67.14% and 45.46%
CC(NCc1ccccc1Cl)c1ccc2[nH]c(=O)[nH]c2c1 (stereo not drawn) | 4.238 | 
O=C(C1=CCCC1)N1C[C@@H]2COC[C@]2(COc2ncccc2F)C1.O=C(O)C(F)(F)F | 10.29 | 
COc1ccc(CNCc2c(C)nn(C)c2N2CCOCC2)cc1 |  | -16.18% and -2.312% and -16.24%
CC1=Nc2c(c(=O)[nH]n2C2CCCC2)C(c2ccc(C(=O)O)cc2)S1 (stereo not drawn) | -7.784 | 
O=C(Cc1ccc2c(c1)OCCO2)N1CCCC(n2cccn2)C1 (stereo not drawn) |  | 49.54% and 51.7% and 51.33%
N#Cc1c(SCCN2CCCCC2)sc2c(O)cc(O)nc12 | 19.81 | 
CCN(CC1CCOC1)C(=O)c1ccccc1S(=O)(=O)CC (stereo not drawn) | 6.872 | 
COc1ccc(-c2cnc(N(C)C)nc2C2CNCCO2)cc1.Cl (stereo not drawn) | 3.932 | 
COc1ccc2c(c1)[C@@H](CCNC(C)=O)CC(C)(C)O2 | 3.641 | 
CN1CCOC(CNC(=O)CCCOc2cccc(F)c2)C1 (stereo not drawn) |  | 7.848% and 7.883% and 5.332%
CCc1nc(-c2cccc(C(=O)O)c2)no1 | 7.751 | 
Cc1nc(CC(=O)N2CCC(c3nn(C)c4ncccc34)CC2)cs1.Cl | 3.729 | 
CC(CO)CN(Cc1ccccc1)Cc1cnc2ccccc2n1 (stereo not drawn) |  | 33.49% and 37.4%
c1ccc2sc(N3CCCC4(CCOC4)C3)nc2c1 (stereo not drawn) |  | -44.73% and -22.63% and -45.78%

Compound | Percent Effect [%] | Percent Effect (10 mM as filed; unlikely as a test dose)
O=C(CCc1ccccc1)N1CC(n2cncn2)C1 | 7.531 | 
CCn1cc(C(=O)N2CCOC(c3nc(-c4cccs4)no3)C2)cn1 (stereo not drawn) |  | 66.92% and 76% and 54.9%
Cc1nc(CN2CCc3c(nc(C4CC4)n3C)C2)nc2ccccc12 |  | -16.27% and -10.13%
Cc1ccnc(NC(=O)c2ccc(C)o2)c1 |  | -40.27% and -55.88%
CO[C@H]1C[C@@H](O)C12CCN(C(=O)CCCOc1ccccc1)CC2 |  | 88.4% and 94.39%
CNCC(=O)N[C@H]1CN(c2nc(C)c3c(n2)CCCC3)C[C@@H]1C1CC1 |  | 74.85% and 85.09%
OC1CCN(c2ccccc2NCc2nc(-c3cccs3)no2)CC1 |  | 22.91% and 47.25% and 30.27%
Cn1cnc(-c2cc(C(=O)N3CCOCC3)c3ccccn23)c1 | -1.371 | 
Cc1noc(C)c1CC(=O)N[C@@H]1CC[C@@H](Oc2ccccc2)[C@@H]1O | 3.978 | 
Cc1ccc(Nc2nccc(C3CCN(C(=O)CN)C3)n2)nc1.Cl (stereo not drawn) |  | 81.99% and 45.72% and 74.53%
CSc1ccc(OCCN2CCNC(=O)CC2)cc1 | -10.56 | 
CC(=O)N(Cc1ncc(C)o1)C1CCN(Cc2csc(C)n2)C1 (stereo not drawn) | 8.537 | 
CN1CCN(Cc2cnc3n2CCN(Cc2cccs2)C3)CC1.O=C(O)C(F)(F)F.O=C(O)C(F)(F)F.O=C(O)C(F)(F)F | -13.03 | 
Cc1nc(C(=O)NCc2ccccn2)cc(C2CCCN2)n1 (stereo not drawn) | 15.86 | 
Cc1noc(CN(CCc2cccs2)Cc2cccc(C#N)c2)n1 |  | -26.23% and -21.92%
CCN(CC)S(=O)(=O)c1cc2c3c(c1)c(C)cc(=O)n3CC2 | 16.61 | 
Cl.Clc1ccccc1CN1CCc2nc(C3CCCNC3)ncc2C1 (stereo not drawn) | 2.109 | 
CC(=O)Nc1ncc(S(=O)(=O)Nc2cccc(C)c2)s1 |  | -25.8% and -18.95%
CN(CCc1ccccc1)Cc1c(C2CCNCC2)[nH]c2ncccc12.Cl | -0.2567 | 
COc1ncccc1CN1CCC2(CC1)CC(OCC1CC1)CO2.O=C(O)C(F)(F)F (stereo not drawn) | 8.839 | 
CN(C)C(=O)CN1CCC2(CCN(S(C)(=O)=O)CC2)C1=O | 9.72 | 
Cc1nccc([C@@H]2C[C@H]3CN(S(=O)(=O)c4ccccc4)C[C@H]3O2)n1 | -0.614 | 

Compound | Percent Effect [%] | Percent Effect (10 mM as filed; unlikely as a test dose)
Cc1ccn(CCC(=O)N2CCCC(Cc3cccnc3)C2)n1 (stereo not drawn) | 1.172 | 
CN1C(=O)[C@H]2CC[C@@H]1CN(Cc1cccc(OCc3ccccn3)c1)C2 |  | -14.17% and -8.272%
O=C(O)C(F)(F)F.O=C(c1ccncc1F)N1CC2CC1(C(=O)N1CCCC1)C2 | -2.014 | 
CN1CCN(S(=O)(=O)c2ccc(Cl)c(Cl)c2)c2cnccc21 |  | -22.78% and -8.887%
CC(NCC1=Cc2cc(Cl)ccc2OC1)c1nnc2n1CCCC2 (stereo not drawn) | -0.2255 | 
Cc1nc(Nc2cnccn2)cc(C2CCN(c3ncccn3)C2)n1 (stereo not drawn) | 4.755 | 
O=C(Cc1cn2ccsc2n1)N1CCCC(n2ccnc2)C1 (stereo not drawn) | 9.411 | 
Cc1cccc2sc(NC(=O)CN3CCCC4(CC3)CNC(=O)O4)nc12 (stereo not drawn) |  | 74.6% and 74.31%
Cn1cc(-c2cnc(N3CCOCC3)nc2)cc1C(=O)N1CCOCC1 |  | -17.52% and -24.5% and -14.42%
c1csc(-c2nc(CN3CCOC(Cn4cncn4)C3)co2)c1 (stereo not drawn) | 15.52 | 
CCc1n[nH]c(C2CN(C(=O)c3ccnc(C)n3)CCO2)n1 (stereo not drawn) | -2.148 | 
Cc1nc(C)n(CC2CCCN(CCOc3ccccc3C#N)C2)n1 (stereo not drawn) | 12.74 | 
COCCn1ccc2c(NC(=O)c3n[nH]c4c3CCC4)cccc21 |  | -3.571% and -16.58% and -12.91%
CCn1ncc2c1CCCC2NCc1ccc2c(c1)CCO2 (stereo not drawn) |  | 59.7% and 48.65% and 59.52%
c1cc(-c2nc(CN3CCc4c(ncn4C4CC4)C3)cs2)cs1 |  | 57.35% and 45.82% and 61.3%
O=C(Cn1cnc2cc3c(cc21)OCCCO3)NC1CCCC1 |  | 34.04% and 26.95% and 25.51%
COc1ccc(CC(=O)N2CCCC2Cn2cc(C)cn2)cc1OC (stereo not drawn) |  | 8.878% and 3.897% and 0.6031%
Cc1cc(C(=O)N2CCCC(n3cncn3)C2)no1 (stereo not drawn) | 2.312 | 
CCc1cnc(COc2ccc(OC3CCCCNC3=O)cc2)o1 (stereo not drawn) |  | -31.83% and -45%
O=C(O)C(F)(F)F.O=C(O)C(F)(F)F.c1cncc(C2COC3(CCN(Cc4cccs4)CC3)C2)c1 (stereo not drawn) | -1.667 | 
CN(CC1(CO)CCCC1)c1nc2c(c(=O)[nH]1)Cc1ccccc1OC2 |  | 63.62% and 42.71%
Cc1cc(C(=O)O)cc(S(=O)(=O)Nc2ccc3c(c2)OCCCO3)c1C |  | 3.546% and -0.5757% and 17.55%

Compound | Percent Effect [%] | Percent Effect (10 mM as filed; unlikely as a test dose)
CCc1nnc2n1CCN(CCC(=O)Nc1sccc1C#N)C2 | 5.694 | 
O=C(Cn1cnc2cc3c(cc21)OCCCO3)NC1CCCCC1 |  | 58.19% and 56.08% and 47.01%
Cc1cc(CN2CCOC(Cn3nc(C)cc3C)C2)on1 (stereo not drawn) | 2.612 | 
O=C(c1ccc(C2CCCO2)s1)N1CCS(=O)(=O)CC1 (stereo not drawn) |  | 6.394% and 9.158% and -11.41%
O=C(c1cn(-c2ccccc2Cl)nn1)N1CCSCC1 |  | -17.97% and -41.49%
Cc1noc(C2CCN(C(=O)c3ccc(N(C)C)nc3)CC2)n1 | 4.187 | 
CCNC(=O)c1cc(OC)c2cc(F)cc(C)c2n1 | 1.557 | 
Cc1cc(C(=O)N2CCCC(C)C2)ccc1NCc1nc(C(C)C)no1 (stereo not drawn) |  | 54.84% and 44.37% and 61.2%
Cc1cc(C2CCN(C(=O)c3cnn(C)c3)CC2)ccn1 | 2.879 | 
Cc1ccc(-c2nc(CN3CCCC3Cn3cc(C)cn3)no2)cc1 (stereo not drawn) | -11.03 | 
CC(C)c1nc(CN2CCN(Cc3ccccn3)CC2)cs1 | 0 | 
Cc1cc(NC(=O)CN(C)C2CCCN(c3cccnn3)C2)on1 (stereo not drawn) | 6.872 | 
CC(=O)N1CCC(CCc2ccnc(NC(=O)c3ccccn3)c2)CC1 |  | 74.38% and 72.77% and 65.08%
O=C(NCc1ccc2c(c1)OCO2)[C@H]1C=CCN1c1ncccn1 | -8.12 | 
C1CCCN(CC2CCCN(Cc3noc(C4CC4)n3)C2)CC1 (stereo not drawn) | 3.026 | 
CCCc1nc(CN2CCN(CC(O)c3ccccc3)CC2)no1 (stereo not drawn) |  | -24.09% and -24.64% and -18.14%
CC(C)(C)NCc1ccc(OCc2ccc3c(c2)OCCO3)cc1.Cl |  | -36.62% and -27.49%
O=C1NCCN2CCN(C(=O)Nc3ccc(-c4ccccc4)cc3)CC12 (stereo not drawn) |  | -23.97% and -24.61%
CC(CN1CCC(CCO)CC1)n1cnc2ccccc21 (stereo not drawn) |  | -16.85% and -31%
CCCC(=O)N1CCCC(c2ccccn2)C1 (stereo not drawn) | -4.87 | 
CCCOC(=O)N1CCn2nc(-c3nc4ccccc4n3C)cc2C1 |  | 47.05% and 19.27%
Cc1csc2c(N3CCC(NCCCC4CCOC4)CC3)ncnc12 (stereo not drawn) | 2.368 | 

From ChEMBL document CHEMBL3988442, “University of Dundee, Small-Polar-MMV Screening Library” (2021)
